In the library only some 8.1% were active in any assay of this set; here they are far more common.
KB-3-1 tox = qHTS assay for MDR1-selective chemotherapeutics: Primary screen using the parental adenocarcinoma cell KB-3-1; KB-3-1 viability, CellTiter-Glo ATP luminescence, 72 h; Potency, µM (highest dose often 46.1 µM), usual class: cytotoxic; hit rate 1.4% among 400,000; further: on the % scale 0 is the no-effect control and ±100 the full control effect; nearly all actives have a fitted effect of over 60% in size
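KB-3-1 parental drug-naive adenocarcinoma cells in DMEM/10% FBS, incubated 72 h at 37 C with pin-transferred compounds across a concentration series. Viability by CellTiter-Glo luminescence; concentration-response curves fitted after normalization.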
KB-V1 MDR tox = qHTS assay for MDR1-selective chemotherapeutics: Primary screen using the drug-selected MDR subline cells KB-V1. Potency, µM (highest dose often 46.1 µM), actives largely listed as cytotoxic. hit rate 3.4% among 400,000. KB-V1 MDR cells viability, CellTiter-Glo, 72 h; further: on the % scale 0 is the no-effect control and ±100 the full control effect; nearly all actives have a fitted effect of over 60% in size
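KB-V1, DMEM (no phenol red) + 10% FBS; cpd pin-transferred, titration series; 72 h, 37 degrees C; CellTiter-Glo, luminescence. Data normalized, curve-fit.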
ELG1 repair inh = qHTS screen for small molecules that inhibit ELG1-dependent DNA repair in human embryonic kidney (HEK293T) cells expressing luciferase-tagged ELG1 | HEK293T ELG1-luciferase reporter, luminescence, 16 h; DNA damage induced by 5-fluorouridine | Potency, µM (top dose mostly 46.1 µM), inactives show top-dose activity change, negative = inhibition, most hits filed as inhibitors | hit rate 2.3% among 330,000 | AID 504467, 2011; further: on the % scale 0 is the no-effect control and ±100 the full control effect; nearly all actives have a fitted effect of over 55% in size
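Step one: seed 2,000 cells per well. Step two: pin-transfer compound or DMSO alongside 5-fluorouridine. Step three: incubate 16 hr, 37 °C, 5% CO2. Step four: add ONE-Glo, wait 30 min, read luminescence.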
MCF10A rereplic = A quantitative high throughput screen for small molecules that induce DNA re-replication in MCF 10a normal breast cells; hit rate 2.9% among 350,000; MCF 10A DNA re-replication, Hoechst nuclear intensity, 48 h; Potency, µM (titrated, usually from 46.1 µM), for inactives: at the highest dose activity, positive = re-replication, actives largely listed as activators; further: % of control where 0% means no effect; nearly all actives have a fitted effect of over 50% in size
SW480 rerep = A quantitative high throughput screen for small molecules that induce DNA re-replication in SW480 colon adenocarcinoma cells. SW480 DNA re-replication, Hoechst DNA content imaging, 48 h. Potency, µM (titrated, usually from 46.1 µM), for the others: at the top dose re-replication activation, most hits filed as activators. hit rate 1.8% among 340,000. AID 624297, 2012; further: % of control where 0% means no effect; nearly all actives have a fitted effect of over 55% in size
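Image-based read-out: total Hoechst fluorescence of nuclei (405 nm excitation, 500-530 nm emission), with hits raising the fraction of high-intensity nuclei. SW480 colon cells incubated 48 hr with compounds at 37 C.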
An asterisk follows results filed as active; i = inactive; ? = inconclusive; · = no result shown. The call rests on the fitted dose curve; in most records, active means well fitted curve in the direction sought with a large enough effect; inconclusive means small, poorly fitted or top-dose-only effect, or another doubt; inactive means no such curve, though single readings can be large; an effect the other way counts as inactive or inconclusive. Potency means the concentration at half of the fitted maximal effect.

SMILES	KB-3-1 tox	KB-V1 MDR tox	ELG1 repair inh	MCF10A rereplic	SW480 rerep
CCOC(=O)c1csc(NC(=O)c2ccc(S(=O)(=O)N(C)C)cc2)n1	i	21µM*	7.3µM*	-6%	1%
COc1cc2ncnc(NCc3cccs3)c2cc1OC	?	?	-2%	2.6µM*	-24%
Cc1ccn2c(NC3CCCCC3)c(-c3cccc(-c4cccc(Cl)c4)c3)nc2c1	i	i	?	21µM*	?
Cc1ccc2c(c1)[C@H]1[C@H](CO2)[C@H](c2ccccc2)[C@]2(C)C(=O)Nc3cc(F)ccc3C(=O)N12	?	?	?	5.8µM*	?
COc1ccc(NC(=O)CSc2nc3ccccc3cc2Cc2ccccc2)cc1	i	i	-1%	27%	9%
O=C(Nc1nc2ccc(SC(F)F)cc2s1)c1ccc(NS(=O)(=O)c2ccc(F)c(F)c2)cc1	i	?	-23%	18µM*	-3%
O=C(NCc1ccc(F)cc1)c1cccc(N2CCCS2(=O)=O)c1	i	i	·	·	·
COc1cc(C(=O)NNC(=O)c2ccc(F)cc2)ccc1OCC(=O)N1CCOCC1	i	i	?	-2%	-5%
O=[N+]([O-])c1cnccc1Nc1cccc(F)c1	i	i	-7%	0%	1%
CCOc1ccccc1N1CCN(C(=O)c2ccc(NS(=O)(=O)c3ccc4[nH]c(=O)[nH]c4c3)cc2)CC1	i	i	13%	-25%	-45%
OCC[C@H]1C[C@H](O)[C@@H](O)[C@@]2(OCCCc3ccccc32)O1	i	i	8%	3%	-7%
CC(=O)c1sc(Nc2nc3cc4c(cc3s2)OCO4)nc1C	i	?	?	18µM*	21µM*
O=C(C[N+]1(CCc2ccccc2)CCOCC1)c1ccccc1	i	i	·	·	·
CCCCN(C(=O)c1cc(-c2ccncc2)nc2ccccc12)c1c(N)n(CC(C)C)c(=O)[nH]c1=O	i	i	12%	-11%	-3%
COc1ccccc1NC(=O)CSc1nccc(-c2ccco2)n1	i	i	-5%	22%	-4%
CCOC(=O)C1=C(c2ccccc2)Nc2ncnn2C1c1ccc(C(=O)O)cc1 (stereo not drawn)	i	i	0%	-7%	-15%
CC(N=Cc1cccc(O)c1O)c1ccccc1 (stereo not drawn)	i	i	-9%	?	8.2µM*
Cc1ccc(C)c(OCCn2c(=O)c3c(ncn3C3CCCC3)n(Cc3ccccc3)c2=O)c1	?	i	21µM*	12%	-3%
COc1ccc[n+](CC(=O)c2ccc(F)cc2)c1	?	i	·	·	·
O=C(COc1ccccc1Cl)Nc1cc(NC(=O)COc2ccccc2Cl)cc(C(=O)O)c1	i	?	?	-1%	-3%
O=S(=O)(O)c1cc(O)c2c(O)c(N=Nc3cc(Cl)ccc3O)c(S(=O)(=O)O)cc2c1	15µM*	?	?	-3%	22%
CC(C)OC(=O)/C(C#N)=C/c1cn(C)c2ccccc12	i	i	14%	13%	-2%
CCN(CC)S(=O)(=O)c1cccc(-c2nnc(SCCOc3ccccc3)o2)c1	?	16µM*	?	9%	-2%
Cc1nn(Cc2ccccc2Cl)c(C)c1C(=O)NCc1ccco1	i	i	7%	3%	-9%
Fc1ccc(CN2CCN(c3ncnc4scc(-c5ccc(F)cc5)c34)CC2)cc1	i	i	21µM*	?	2%
COc1cc(C2CC(c3c(C)cc(C)[nH]c3=O)=NN2c2ccccc2F)cc(OC)c1OC (stereo not drawn)	i	i	8%	23µM*	?

Screening results (PubChem BioAssay)
